# Experimental data as given in PMC11062922 (Nature Chemical Biology, 2023).
# Read-outs that look alike come from different tables or passages of the source.
# How the values were obtained:
# Parameters in all cases: species or system human, MV4-11 + K-562 + COLO205 + SK-N-BE2 + OVCAR-8
# EGFR = conditions: read-out: apparent Kd, n = 1
# JAK2 = conditions: read-out: apparent Kd; compound concentrations:100 nM and 1000 nM (sheet 'Samples'); n = 1
# PRKACG = conditions: read-out: apparent Kd; compound concentrations:100 nM and 1000 nM (sheet 'Samples'); n = 1
# EPHB6 = conditions: read-out: apparent Kd, n = 1
# ERBB3 = conditions: read-out: apparent Kd, n = 1
# MAP4K5 = conditions: read-out: apparent Kd; compound concentrations: 100 nM and 1000 nM (sheet 'Samples'), CATDS: 0.26674698552626502; n = 1
# NLK = conditions: read-out: apparent Kd; compound concentrations: 100 nM and 1000 nM (sheet 'Samples'), CATDS: 0.30347996318959403; n = 1
# MAP2K5 = conditions: read-out: apparent Kd; compound concentrations:100 nM and 1000 nM (sheet 'Samples'); n = 1
# RIPK2 = conditions: read-out: apparent Kd, n = 1
# GAK = conditions: read-out: apparent Kd; compound concentrations: 100 nM and 1000 nM (sheet 'Samples'), CATDS: 0.38094365160878402; n = 1
# PGK1 = conditions: read-out: apparent Kd; compound concentrations:100 nM and 1000 nM (sheet 'Samples'); n = 1
# EPHA1 = conditions: read-out: apparent Kd; compound concentrations: 100 nM and 1000 nM (sheet 'Samples'), CATDS: 0.101565778514596; n = 1
# EPHA2 = conditions: read-out: apparent Kd; compound concentrations: 100 nM and 1000 nM (sheet 'Samples'), CATDS: 6.7925989209778895E-2; n = 1
# EPHA4 = conditions: read-out: apparent Kd; compound concentrations: 100 nM and 1000 nM (sheet 'Samples'), CATDS: 7.2128070641764394E-2; n = 1
# EPHA5 = conditions: read-out: apparent Kd; compound concentrations: 100 nM and 1000 nM (sheet 'Samples'), CATDS: 6.7106289127757499E-2; n = 1
# EPHA7 = conditions: read-out: apparent Kd, compound concentrations: 100 nM and 1000 nM (sheet 'Samples'), n = 1
# EPHB2 = conditions: read-out: apparent Kd; compound concentrations: 100 nM and 1000 nM (sheet 'Samples'), CATDS: 6.4850076698592204E-2; n = 1
# EPHB4 = conditions: read-out: apparent Kd; compound concentrations: 100 nM and 1000 nM (sheet 'Samples'), CATDS: 0.111344717085302; n = 1
# FLT4 = conditions: read-out: apparent Kd; compound concentrations: 100 nM and 1000 nM (sheet 'Samples'), CATDS: 5.9092612801250499E-2; n = 1
# MAPK14 = conditions: read-out: apparent Kd; compound concentrations: 100 nM and 1000 nM (sheet 'Samples'), CATDS: 5.8794914903048702E-2; n = 1
# MAPKAPK2 = conditions: read-out: apparent Kd; compound concentrations: 100 nM and 1000 nM (sheet 'Samples'), CATDS: 6.3284106262713205E-2; n = 1
# NNT = conditions: read-out: apparent Kd; compound concentrations: 100 nM and 1000 nM (sheet 'Samples'), CATDS: 5.7006998713096203E-2; n = 1
# RET = conditions: read-out: apparent Kd; compound concentrations: 100 nM and 1000 nM (sheet 'Samples'), CATDS: 0.20598352545457299; n = 1
# PIK3CG = conditions: read-out: apparent Kd; compound concentrations: 100 nM and 1000 nM (sheet 'Samples'), CATDS: 0.25285428644367502; n = 1
# TTN = conditions: read-out: apparent Kd; compound concentrations: 100 nM and 1000 nM (sheet 'Samples'), CATDS: 0.640536562241112; n = 1
# T10 = test system: T1, T10; conditions: read-out: apparent Kd; compound concentrations:100 nM and 1000 nM (sheet 'Samples'); n = 1
# T1 construct: gene NAT10
# TESK2 = conditions: read-out: apparent Kd; compound concentrations: 100 nM and 1000 nM (sheet 'Samples'), CATDS: 0.39865436806100402; n = 1
# NQO1 = conditions: read-out: apparent Kd; compound concentrations: 100 nM and 1000 nM (sheet 'Samples'), CATDS: 0.34789699583550798; n = 1
# NQO2 = conditions: read-out: apparent Kd; compound concentrations:100 nM and 1000 nM (sheet 'Samples'); n = 1
# NTRK1 = conditions: read-out: apparent Kd; compound concentrations:100 nM and 1000 nM (sheet 'Samples'); n = 1
# PDXK = conditions: read-out: apparent Kd; compound concentrations:100 nM and 1000 nM (sheet 'Samples'); n = 1
# [1] = compound concentrations: 100 nM and 1000 nM (sheet 'Samples'), CATDS: 1
# [2] = compound concentrations:100 nM and 1000 nM (sheet 'Samples')
smiles,measurement,setting,value
O=C(O)C(F)(F)F.O=S1CCN(Cc2ccc(-c3ccc4ncnc(Nc5ccc(OCc6cccc(F)c6)c(Cl)c5)c4c3)o2)CC1 [GW576609A],potency estimated from few doses,"EGFR; compound concentrations: 100 nM and 1000 nM (sheet 'Samples'), CATDS: 0.496271215913483",306 nM
same,potency estimated from few doses,JAK2,1050 nM
same,potency estimated from few doses,PRKACG,781 nM
Nc1ncc(-c2ccncc2)c2scc(-c3ccc4c(c3)CCN4C(=O)Cc3ccccc3)c12 [GSK2592465A],potency estimated from few doses,"EPHB6; compound concentrations: 100 nM and 1000 nM (sheet 'Samples'), CATDS: 0.25930053020636601",885 nM
same,potency estimated from few doses,"ERBB3; compound concentrations: 100 nM and 1000 nM (sheet 'Samples'), CATDS: 0.19609805104920999",1700 nM
same,potency estimated from few doses,MAP4K5,837 nM
same,potency estimated from few doses,NLK,660 nM
COc1cc2ncnc(Nc3ccc(OCc4ccccc4Br)c(Cl)c3)c2cc1OC.Cl [GI261590A],potency estimated from few doses,EGFR; [1],2230 nM
Cl.O=C(O[C@H]1CN[C@H](C#Cc2cc3ncnc(Nc4ccc5c(cnn5Cc5ccccc5)c4)c3s2)C1)N1CCOCC1 [GSK200398A_KCGS],potency estimated from few doses,EGFR; [2],26.7 nM
same,potency estimated from few doses,MAP2K5,2200 nM
same,potency estimated from few doses,RIPK2; [2],936 nM
C#Cc1cccc(Nc2ncnc3cc(OC)c(OC4CCN(C)CC4)cc23)c1 [BI00007366],potency estimated from few doses,"EGFR; compound concentrations: 100 nM and 1000 nM (sheet 'Samples'), CATDS: 0.27319466125259201",1300 nM
same,potency estimated from few doses,GAK,634 nM
same,potency estimated from few doses,"RIPK2; compound concentrations: 100 nM and 1000 nM (sheet 'Samples'), CATDS: 0.36838569788984799",674 nM
Cn1cncc1-c1cc2c(Nc3ccc(OCc4ccccc4)cc3)ncnc2cn1 [GW281179X],potency estimated from few doses,"EGFR; compound concentrations: 100 nM and 1000 nM (sheet 'Samples'), CATDS: 0.48641322117949298",124 nM
same,potency estimated from few doses,"RIPK2; compound concentrations: 100 nM and 1000 nM (sheet 'Samples'), CATDS: 0.514367617378505",111 nM
CS(=O)(=O)CCNCc1nc(-c2ccc3ncnc(Nc4ccc(OCc5cccc(F)c5)c(Cl)c4)c3c2)cs1.Cl [GW583340C],potency estimated from few doses,"EGFR; compound concentrations: 100 nM and 1000 nM (sheet 'Samples'), CATDS: 0.528390210256103",96.3 nM
same,potency estimated from few doses,PGK1,119 nM
Cl.Nc1c(C(=O)c2ccc(CCCN3CCOCC3)cc2)cnn1-c1ccc(F)cc1 [RO1153427-001],potency estimated from few doses,ERBB3; [1],1820 nM
COc1cc2ncnc(Nc3cccc(Cl)c3F)c2cc1O[C@H]1CC[C@H]([C@@H]2NCCNC2=O)CC1 [BI00133844],potency estimated from few doses,"EGFR; compound concentrations: 100 nM and 1000 nM (sheet 'Samples'), CATDS: 0.60963151876595101",15.4 nM
same,potency estimated from few doses,EPHA1,403 nM
same,potency estimated from few doses,EPHA2,1060 nM
same,potency estimated from few doses,EPHA4,898 nM
same,potency estimated from few doses,EPHA5,1090 nM
same,potency estimated from few doses,EPHA7; CATDS: 5.7157289588894301E-2,1800 nM
same,potency estimated from few doses,EPHB2,1200 nM
same,potency estimated from few doses,EPHB4,332 nM
same,potency estimated from few doses,FLT4,1600 nM
same,potency estimated from few doses,MAPK14,1630 nM
same,potency estimated from few doses,MAPKAPK2,1290 nM
same,potency estimated from few doses,NNT,1810 nM
same,potency estimated from few doses,RET,99 nM
COc1ccc2ncnc(Nc3ccc(OCc4ccccc4)cc3)c2c1.Cl [GI261520A],potency estimated from few doses,"EGFR; compound concentrations: 100 nM and 1000 nM (sheet 'Samples'), CATDS: 0.82087147453604603",67.2 nM
same,potency estimated from few doses,PIK3CG,1240 nM
same,potency estimated from few doses,"RIPK2; compound concentrations: 100 nM and 1000 nM (sheet 'Samples'), CATDS: 0.26130568040748398",1100 nM
c1ccc(COc2ccc(Nc3ncnc4ccc(-c5ccco5)cc34)cc2)cc1 [GW284372X],potency estimated from few doses,"EGFR; compound concentrations: 100 nM and 1000 nM (sheet 'Samples'), CATDS: 0.410036232309059",781 nM
same,potency estimated from few doses,TTN,304 nM
C[C@@H]1CC[C@@H](C(=O)Nc2ccccc2)CN1c1cc(-c2ccc3c(N)n[nH]c3c2)nc(N)n1 [GSK2286062A],potency estimated from few doses,ERBB3; [2],1760 nM
same,potency estimated from few doses,T10,1120 nM
Cl.O=S(=O)(CCNCc1ccc(-c2ccc3ncnc(Nc4ccc(OCc5cccc(F)c5)c(Cl)c4)c3c2)o1)c1ccccc1 [GW633459A],potency estimated from few doses,"EGFR; compound concentrations: 100 nM and 1000 nM (sheet 'Samples'), CATDS: 0.67043836864821504",597 nM
same,potency estimated from few doses,TESK2,1830 nM
COc1cccc(NC(=O)NCCNc2ccnc(Nc3ccc(F)cc3)n2)c1 [GSK1379879A],potency estimated from few doses,EPHA7; CATDS: 1,2400 nM
CC(=O)NCc1cccc(C#Cc2cncnc2Nc2ccc(OCc3cccc(F)c3)c(Cl)c2)c1 [GW807930X],potency estimated from few doses,"EGFR; compound concentrations: 100 nM and 1000 nM (sheet 'Samples'), CATDS: 0.88842612806031096",149 nM
same,potency estimated from few doses,NQO1,2230 nM
Cc1cc(-c2ccccn2)cc(C)c1/C=C/c1cncc(-c2nn[nH]n2)c1.Cl [GW459057A],potency estimated from few doses,EPHB6; [2],162 nM
same,potency estimated from few doses,NQO2,1420 nM
Cl.c1ccc(Cc2nc3ccc(Nc4ncnc5ccccc45)cc3[nH]2)cc1 [GR269666A_KCGS],potency estimated from few doses,EGFR; [2],76 nM
same,potency estimated from few doses,NTRK1,1110 nM
same,potency estimated from few doses,PDXK,1550 nM
